Among all 50,000 compounds or so, about 800 (1.6%) showed an effect of 50% or more. The sample as a whole holds a higher share of strong results than the screen did.
Biological target: Bcl-2-like protein 10 (Homo sapiens) (UniProt Q9HD36)
Experiment: TR3 peptide-Bcl-B binding displacers, biochemical primary FP assay, phenotype converters (AID 1240);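 also: 0% = Bcl-B with tracer peptide and DMSO and 100% = tracer peptide lacking Bcl-B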
Details: GST-Bcl-B / FITC-TR3 peptide fluorescence polarization; stronger effect = higher value; compound at 3.75 mg/L

Bcl-2-like protein 10 (Homo sapiens), sequence (Q9HD36 whole entry, looked up): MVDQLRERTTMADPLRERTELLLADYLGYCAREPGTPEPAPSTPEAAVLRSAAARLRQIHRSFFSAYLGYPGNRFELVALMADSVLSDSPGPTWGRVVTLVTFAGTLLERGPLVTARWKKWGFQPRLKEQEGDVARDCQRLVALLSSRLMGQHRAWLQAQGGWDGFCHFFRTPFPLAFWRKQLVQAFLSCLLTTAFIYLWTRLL

Row | SMILES | displacement
1 | CCOC(=O)C1=C(C)NC(=O)CC1c1cc2c(cc1Br)OCO2 (configuration not stated) | -6.4%
2 | O=C(COc1ccc([N+](=O)[O-])cc1)Nc1ccccn1 | -10.4%
3 | CN(C)c1ccc(/C=C2\SC(N3CCN(C4=NC(=O)/C(=C\c5ccc(N(C)C)cc5)S4)CC3)=NC2=O)cc1 | -12.9%
4 | COC(=O)CCN1C(=O)/C(=C\c2ccc(C)cc2)SC1=S | 0.6%
5 | Cc1cc(N[C@@H]2O[C@@H](C)[C@H](O)[C@@H](O)[C@H]2O)c([N+](=O)[O-])cc1C | 6.5%
6 | CCCCS(=O)CC(O)COC(C)C (configuration not stated) | -1.5%
7 | CC(=O)Nc1ccccc1NC(=O)COc1ccccc1C | 11.1%
8 | C=CCN1C(=O)/C(=C\c2ccc(-c3ccc(Cl)c(Cl)c3)o2)SC1=S | 50.1%
9 | Oc1ccc(/C=N/Nc2nc3ccccc3s2)c(O)c1 | 11.1%
10 | O=C(Nc1ccccc1C(=O)Nc1ccccn1)c1ccc([N+](=O)[O-])cc1 | 45.1%
11 | Cc1cccc(-n2c(C)cc(C=C3C(=O)c4ccccc4C3=O)c2C)c1 | 138%
12 | CCOc1cc(/C=C2\SC(=S)NC2=O)ccc1OCc1c(C)no[n+]1[O-] | 117%
13 | Cn1c(CNc2ccccc2O)nc2ccccc21 | 0.7%
14 | CCOc1cc(C(=O)Nc2ccc3c(c2)OCCO3)cc(OCC)c1OCC | -7.7%
15 | CCOC(=O)CNC1CC(C)(C)NC(C)(C)C1 | -1.2%
16 | COc1cc(N=Cc2c(O)n(-c3ccc(Cl)cc3)c(=O)[nH]c2=O)cc(OC)c1 | 70.5%
17 | COc1ccc(/C=c2\sc3n(c2=O)C(c2ccc(OC)cc2)C(C(=O)OC(C)C)=C(C)N=3)cc1 (configuration not stated) | 10%
18 | O=C1/C(=C\c2cccc(C(F)(F)F)c2)SC(=S)N1Cc1ccccc1 | 11%
19 | CCCCCOC(=O)C1=C(C)NC(=O)NC1c1ccc(Br)cc1 (configuration not stated) | 8.5%
20 | C(#Cc1ccccc1)CN1CCOCC1 | 2.4%
21 | O=C1c2ccccc2C(=O)N1CCc1nc2ccccc2c(=O)n1-c1ccc(Br)cn1 | -10.3%
22 | Cc1ccc(/C=C2\CCC/C(=C\c3ccc(C)o3)C2=O)o1 | 15.2%

Row | SMILES | displacement
23 | O=C(COc1ccc(Cl)cc1Cl)Nc1ccc(Br)c(Cl)c1 | -5.5%
24 | CCOC(=O)C1=C(O)CSC1=Nc1ccc(C)cc1 | -15.6%
25 | CCCCc1ccc(-c2csc(/C(C#N)=C/c3ccc(OC)c(OC)c3)n2)cc1 | 4.8%
26 | CCOc1cccc(-c2cc(C(=O)N3CCN(C)CC3)c3ccccc3n2)c1 | -5.5%
27 | CCCCCC(=O)N1c2ccccc2NC2=C(C(=O)CC(c3ccc(OC)cc3)C2)C1c1ccco1 (configuration not stated) | -3.9%
28 | Cc1cc(Cl)ccc1OCC(=O)Nc1nc2ccc(Cl)cc2s1 | -7.8%
29 | CCOC(=O)c1c(-c2ccc(C)cc2)csc1NC(=O)C(C)(C)C | 7.5%
30 | Cc1nc(-c2ccccc2)sc1C(=O)Nc1cccc2ccccc12 | 13.1%
31 | COC(=O)C1=C(C)N(c2ccc(C)c(C)c2)/C(=C\c2ccc(OCC(=O)Nc3ccccc3OC)cc2)C1=O | 68%
32 | O=C(Nc1ccc2oc(-c3ccncc3)nc2c1)c1ccncc1 | 28.9%
33 | Cc1ccc(/C=C2\SC(N3CCC(C)CC3)=NC2=O)cc1 | -15%
34 | COCCN1C(=O)/C(=C/c2ccc(O)c(OC)c2)SC1=S | -4.4%
35 | Cn1c(-c2cc3ccc(O)c(CN4CCOCC4)c3oc2=O)nc2ccccc21 | 19.1%
36 | CCOC(=O)c1c(-c2ccccc2)oc2ccc(O)c(CN3CCCC(C)C3)c12 (configuration not stated) | 11%
37 | O=C1C2C(c3ccc(Cl)cc3)OC3(C(=O)c4ccccc4C3=O)C2C(=O)N1c1ccc(F)c([N+](=O)[O-])c1 (configuration not stated) | 5.6%
38 | CCN(CC)c1ccc(/C=C2\C(=O)NC(=O)N(c3ccc(OC)cc3)C2=O)c(OC)c1 | 10%
39 | C(=C(\c1ccccc1)c1nc2ccccc2[nH]1)/c1ccco1 | 2.2%
40 | O=c1/c(=C\c2ccccc2OCc2cccc3ccccc23)sc2nc3ccccc3n12 | 104%
41 | Fc1cc(F)c(F)c(SCCc2ccncc2)c1F | 5.9%
42 | CCOc1ccc(C(=O)NCc2cccs2)cc1OCC | -0.9%
43 | COc1ccc(N2C(=O)NC(=O)/C(=C/c3ccc(I)o3)C2=O)cc1 | 3.6%
44 | CCOc1cc(C2/C(=C(\O)c3ccc(C)cc3)C(=O)C(=O)N2c2nncs2)ccc1O (configuration not stated) | 8.3%

Row | SMILES | displacement
45 | CCN(Cc1ccccc1)C(=O)c1ccccc1[N+](=O)[O-] | -11.3%
46 | COc1ccc(C2C(C(C)=O)=C(Nc3ccccc3)CC(C)(O)C2C(C)=O)cc1 (configuration not stated) | 1.4%
47 | O=C1CNC(=O)c2c(ncn2Cc2ccccc2)N1 | -13.2%
48 | N#Cc1c(/N=C/c2cc([N+](=O)[O-])c(N3CCOCC3)cc2N2CCOCC2)sc2c1CCCC2 | 14.5%
49 | O=C(O)CCC(=O)Nc1ccc(S(=O)(=O)N2CCCCCC2)cc1 | 3%
50 | COc1ccc(/C=C2/SC(=S)N(Cc3ccccc3)C2=O)c2ccccc12 | 60.2%
51 | O=C(C1CCCCC1)N1CCN=C1c1ccccc1 | -1%
52 | O=C(Oc1ccc(/C=N/O)cc1)c1ccc(Br)cc1 | 1.6%
53 | COc1ccc(OC)c(NS(=O)(=O)c2cccc([N+](=O)[O-])c2)c1 | 2.1%
54 | N/C(Cc1cccc2ccccc12)=N\OC(=O)c1ccc(F)cc1 | 31.7%
55 | CCOc1cc(/C=C2\C=C(c3ccc(OC)cc3)OC2=O)ccc1OC(C)=O | 92.4%
56 | CCOC(=O)C1=C(N)OC2=C(C(=O)CCC2)C1c1ccc(Cl)cc1Cl (configuration not stated) | -2.9%
57 | C/C(=N\OC/C(O)=C(\C#N)c1nc2ccccc2[nH]1)c1ccc(Br)cc1 | 46.6%
58 | CCOc1ccccc1NC(=O)c1c(NC(=O)c2ccccc2Br)sc2c1CCCC2 | -3.8%
59 | CCN(CC)C(=O)c1cnn(-c2ccccc2)c1NC(=O)c1ccccc1Cl | 9.1%
60 | COc1ccccc1/C=C1\SC(=S)N(Cc2ccco2)C1=O | 1%
61 | O=C(/C=C/c1cccc([N+](=O)[O-])c1)Nc1ccc(-c2nc3ncccc3o2)cc1 | 45.3%
62 | COc1ccc(/C=C2/SC(=O)N(CNc3ccc(Br)cc3C)C2=O)c(OC)c1 | 31.7%
63 | COc1cc(NC(=O)c2ccc(-c3ccc(Br)cc3)o2)ccc1NC(=O)c1ccco1 | 158%
64 | COc1ccc(/C=N/NC(=O)COc2ccccc2Br)cc1 | 2.6%
65 | Nc1ncc(-c2ccc([N+](=O)[O-])cc2)cn1 | -4.1%
66 | O=C(N1CCOCC1)n1nnc2ccccc21 | 13.2%

Row | SMILES | displacement
67 | Nc1nonc1C(=O)N/N=C/c1cc(Cl)cc(Cl)c1O | 9%
68 | O=C(CSc1nc2ccccc2s1)Nc1ccccc1 | 7.4%
69 | O=C(/C=C/Nc1ccccc1F)c1ccc(Br)cc1 | 85.6%
70 | Cc1cc(C)cc(N2C(=O)NC(=O)/C(=C\c3ccsc3)C2=O)c1 | -7.8%
71 | CCN1CCc2c(sc(NC(=O)Nc3ccc(Cl)c(Cl)c3)c2C(N)=O)C1 | 111%
72 | COc1ccc(-c2ccc(-c3nnc(-c4cccc(C)c4)o3)cc2)cc1 | -5.4%
73 | COc1ccc(C2=NN(c3ccccc3)C(c3ccccc3F)C2)cc1 (configuration not stated) | 53.9%
74 | Cc1ccc(NC(=O)/C=C/C(=O)c2ccccc2)cc1 | 54.6%
75 | COc1ccc(NC(=O)/C(=C\c2ccccc2OC)NC(=O)c2ccccc2OC)cc1 | 3%
76 | Cc1ccccc1N1C(=O)c2cccc3c(N4CCCCC4)ccc(c23)C1=O | 15.9%
77 | COc1ccc(NC(=O)CCCOc2ccccc2)c(OC)c1 | -3.2%
78 | O=c1oc(-c2ccco2)nc2ccccc12 | 15.9%
79 | O=C(c1cccc2ccccc12)N1CCN(c2nc3ccc([N+](=O)[O-])cc3s2)CC1 | 28.9%
80 | COc1ccccc1N1C(=O)c2cccc3c(Cl)ccc(c23)C1=O | 22.2%
81 | COc1ccc(C(=O)N2CCN(Cc3cccc(Oc4ccccc4)c3)CC2)cc1OC | 6.4%
82 | O=C1OC(/C=C/c2ccccc2)=NC/1=C/c1cccc([N+](=O)[O-])c1 | 98.4%
83 | N#C/C(=C\c1cccs1)c1nc(-c2ccc(Br)cc2)cs1 | 5.9%
84 | Cc1ccc2nc(/C(C#N)=C\c3cc(Br)ccc3OC(C)C)[nH]c2c1 | 13.1%
85 | CCCC1=NN2C(=N)/C(=C/c3ccc(-c4ccc(Cl)cc4Cl)o3)C(=O)N=C2S1 | 74.7%
86 | CCCCNc1cc(=O)n(C)c(=O)n1C | 6.5%
87 | O=C(CCCN1C(=O)c2cccc3cccc(c23)C1=O)OC/C=C/c1ccccc1 | 6.6%
88 | Cc1ccc(-n2nc3cc(C)c(NC(=O)c4cccc(C)c4)cc3n2)cc1 | 85.1%

Row | SMILES | displacement
89 | COc1ccc2noc3c2c1C(=O)c1ccccc1-3 | 127%
90 | COc1cc(C(=O)Nc2ccc(Br)cc2C(=O)c2cc(OC)c(OC)c(OC)c2)cc(OC)c1OC | 22.3%
91 | Cn1c(=O)c(-c2ccccc2N)nc2ccccc21 | -5.4%
92 | CCOC(=O)C1=C(C)OC(N)=C(C#N)C1c1ccc(OC)cc1 (configuration not stated) | -10.8%
93 | O=C1/C(=C/Nc2ccccc2NS(=O)(=O)c2ccc([N+](=O)[O-])cc2)CCc2ccccc21 | 8.1%
94 | COc1ccc(/C=C2/N=C(c3ccc(C)cc3)OC2=O)cc1Br | 127%
95 | CCSC1C(C)=C(C)C(=O)N1C(C)(C)c1cc(Cl)cc(Cl)c1 (configuration not stated) | 21.2%
96 | O=C(c1cccc(F)c1)N1CCN(C(=O)c2cccc(Cl)c2)CC1 | -18.6%
97 | CC(=O)NC1=NC(=O)/C(=C\c2ccc(C(C)(C)C)cc2)S1 | 11.4%
98 | O=C(CN1C(=O)/C(=C/c2cccc(Br)c2)SC1=S)Nc1ccccn1 | 69%
99 | CC1(C)CC(NCC(=O)OC2CCCCC2)CC(C)(C)N1 | 12.1%
100 | COc1ccccc1OCCn1cc(C=C2C(=O)N(C)C(=O)N(C)C2=O)c2ccccc21 | 3.5%
101 | COc1ccc(-c2ccc(/C=C3\C(=O)NC(=O)N(c4ccc(Cl)cc4)C3=O)o2)c([N+](=O)[O-])c1 | 47%
102 | CCOc1cc(C=C2C(=O)NC(=O)NC2=O)ccc1OCc1cccc2ccccc12 | 58.6%
103 | O=C(CC1S/C(=N\N=C\c2ccco2)NC1=O)Nc1ccc(C(=O)O)cc1 (configuration not stated) | -0.3%
104 | Cc1cc(C(=O)N/N=C/c2ccc(Br)c([N+](=O)[O-])c2)n[nH]1 | 5.2%
105 | COc1cc(/C=C2\SC(=S)N(c3ccc(F)cc3)C2=O)cc(OC)c1OC | 3.3%
106 | COc1ccc(CNC(=O)CN(c2c(C)n(C)n(-c3ccccc3)c2=O)S(=O)(=O)c2ccccc2)cc1 | -6.2%
107 | Cc1ccc(NC(=O)CN(c2ccc(Oc3ccccc3)cc2)S(C)(=O)=O)cc1 | 5.1%

From PubChem BioAssay AID1240 (Sanford-Burnham Center for Chemical Genomics, 2008)
